Source: PubChem (National Center for Advancing Translational Sciences (NCATS))
Rows were chosen to be rich in hits. Some 7.2% of all compounds tested hit in one or more screens of this group.
LASV entry inh: blocks Lassa virus binding to or entry into cells. Potency, µM (titrated, usually from 37.9 µM), for inactives: top-dose activity change, negative = inhibition, actives largely listed as inhibitors. hit rate 1.2% among 300,000. AID 540256. Lassa virus pseudotype entry inhibition, cell reporter; calls by dose curve; tested in HEK293 cells; note: nearly all actives have a fitted effect of over 50% in size
RE007 growth inh: less growth of the S. pombe RE007 Vpr strain; S. pombe RE007 Vpr strain, BacTiter-Glo ATP luminescence, 24 h; Potency, µM (titrated, usually from 92.2 µM), without a hit: at the top dose activity change, negative = less growth, most hits filed as inhibitors; hit rate 0.21% among 360,000; active = well fitted falling curve with a large enough effect; inconclusive = small, poorly fitted or top-dose-only effect; inactive = no such curve, though single readings can be large or run the other way; note: nearly all actives have a fitted effect of over 50% in size
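Fission yeast strain RE007, carrying one chromosomally integrated HIV-1 vpr copy, was seeded at OD 0.01 in PMG+AL medium with 23 nL pinned compound. After 24 h at 30 °C and 99% humidity, viability was read by BacTiter-Glo luminescence.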
Sm TGR block: S. mansoni TGR enzyme inhibition; AID 485364; Q962Y6; hit rate 3% among 360,000; purified TGR, DTNB reduction, TNB absorbance 405 nm; Potency, µM (doses to about 114 µM), for the others: at the highest dose activity change, negative = inhibition, hits mostly inhibitors; note: nearly all actives have a fitted effect of over 60% in size
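TGR 20 nM + NADPH 100 uM (dispensed conc.), cpd preinc 15 min RT; start with NADPH (500 uM addition) then DTNB (15 mM addition). Kinetic TNB absorbance, 405 nm filter. Four-parameter Hill fit across titration.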
Marburg entry inh: blocks Marburg virus binding to or entry into cells. Marburg virus pseudotyped entry inhibition, cell reporter. Potency, µM (titrated, usually from 37.8 µM), for inactives: at the top dose activity change, negative = inhibition, most hits filed as inhibitors. hit rate 1.8% among 300,000. AID 540276; calls by dose curve; tested in HEK293 cells
FMDV inh: antivirals against foot and mouth disease virus; FMDV antiviral cell-based qHTS; hit rate 1.2% among 410,000; AID 1159524; Potency, µM (titrated, usually from 57.9 µM), without a hit: top-dose activity change, negative = inhibition, usual class: inhibitors; calls by dose curve; tested in HEK293T cells; note: read-out not given here; nearly all actives have a fitted effect of over 45% in size
HCV inh: HCV inhibition; Huh7.5.1 HCVcc-Cre infection, luciferase reporter, 44 h; Potency, µM (top dose mostly 41.8 µM), without a hit: at the highest dose activity change, negative = inhibition, usual class: inhibitors; hit rate 3.4% among 340,000; AID 651820
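Reporter virus HCVcc-Cre (~0.5 moi) infects cells exposed to compound; seeding density 1,000 cells/well with 4 h settling beforehand. Luminescence, 15 sec read, taken 44 h post-infection following a 15 min RT substrate incubation.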
* hit, by the source's call; ? = inconclusive; / = no result given; [ ] = remark or other dose. Unless noted, calls come from the whole dose curve; as a rule, active = well fitted curve in the direction sought with a large enough effect; inconclusive = small, poorly fitted or top-dose-only effect, or another doubt; inactive = no such curve, though single readings can be large; an effect the other way counts as inactive or inconclusive. % is set by controls: 0 for no effect and ±100 for the full control effect; potency is the fitted concentration of half-maximal effect.

SMILES | LASV entry inh | RE007 growth inh | Sm TGR block | Marburg entry inh | FMDV inh | HCV inh
O=C(NC(Cc1ccccc1)C(=O)NCc1ccccn1)c1ccco1 (stereo unspecified) | 3% | 2% | ? | 3% | 24% | 1%
C=CCn1c(SCC(=O)Nc2ccc(C(=O)O)cc2)nc2sc(C)c(C)c2c1=O | / | 4% | -7% | / | -18% | 16%
CCCc1ccc(-c2ccc(C(=O)Oc3ccc(OCC)cc3)cc2)nc1 | -16%[46.1 µM] | / | 1% | / | -15% | /
Cc1ccc(Sc2ccc([N+](=O)[O-])cc2[N+](=O)[O-])nc1 | ? | -14% | ? | ? | ? | -5%
COc1ccc(C(=O)NC2=NCCS2)cc1 | 29%[46.1 µM] | -4% | 1% | ? | 6% | 2%
Cc1cccc(NC(=O)c2oc3ccc(S(=O)(=O)N4CCOCC4)cc3c2C)c1C | ? | -3% | 1% | ? | ? | 10µM*
CC(=O)OC1CC[C@]2(C)C(CC[C@@]3(C)C2C(=O)C=C2C4C(C)C(C)CC[C@@]4(C(=O)O)CCC23C)C1(C)C (stereo partly specified) | / | / | / | / | -10% | /
O=C(NCc1ccccn1)c1ccco1 | -1% | -4% | 50µM* | -3%[46.1 µM] | 6% | 5%
C=CCSc1nccc(-c2nn(-c3ccc(C)cc3)ccc2=O)n1 | 3.2µM* | 6% | 0% | ? | -10% | ?
Nc1ccc2nc(-c3ccccc3)sc2c1 | 3.2µM* | ? | 4% | ? | 10µM* | ?
O=C(CN(Cc1cccs1)C(=O)CSc1nnc(COc2ccccc2)o1)NC1CCCCC1 | ? | 17% | -17% | ? | 40µM* | -10%
Cc1cc(C)c2cc(C#N)c(N3CCCN(C(=S)NCCCN(C)C)CC3)nc2c1 | 17%[46.1 µM] | -20% | ? | ? | -20% | 11µM*
CN(C)S(=O)(=O)c1cccc2c1C(=O)c1ccccc1C2=O | -3% | -9% | 25µM* | -10% | -11% | -2%
CC1CCCN(CCOc2ccc3ccccc3c2Br)C1 (stereo unspecified) | ? | -9% | 1% | ? | 7% | 11µM*
Cc1ccc(C)c(N2CCN(CCCNC(=O)c3ccc4nc(N5CCC(C)CC5)sc4c3)CC2)c1 | ? | / | 14% | ? | ? | /
Cc1ncc2c(c1CNC(=O)c1cncs1)CCN(C(=O)c1ccc(-c3ccccc3)cc1)C2 | / | / | / | / | -5% | /
O=c1ccc2c(OCCCCc3ccccc3)c3ccoc3cc2o1 | 11% | / | / | ? | / | /
Nc1ccc(N(CCO)CCO)cc1 | / | -11% | 7.1µM* | -13%[46.1 µM] | 0% | 18%
O=C1N=C(N2CCCCC2)S/C1=C\c1ccccc1F | -26% | 1% | -22% | ? | 86% | -23%
Cc1[nH]c2ccccc2c1/C=N/NC(=O)c1cc(-c2ccncc2)nc2ccccc12 | / | -1% | 2% | / | -12% | 10µM*
COC(=O)C1=C(C)NC(C)=C([N+](=O)[O-])[C@H]1c1ccccc1C(F)(F)F | / | / | / | -6% | 0% | /
O=C(Nc1ccc2nc(-c3cccs3)[nH]c2c1)c1cccs1 | 18% | -9% | 1% | -8%[46.1 µM] | 15% | 13µM*
COC(=O)C1=C(C)NC(=O)/C1=C\c1cc(C)n(-c2ccccc2)c1C | ? | ? | 28µM* | 7.9µM* | 15% | -15%
C#CCNC(=O)C1=C[C@H](c2ccccc2)[C@@H](CCCO)[C@H](OCC)O1 | / | -3% | 20µM* | / | -22% | -10%
CSc1ccc(CN(C)C(=O)c2cc(=O)c3ccccc3o2)cc1 | -2%[46.1 µM] | 4% | 0% | 0%[46.1 µM] | 17% | -1%
SMILES | LASV entry inh | RE007 growth inh | Sm TGR block | Marburg entry inh | FMDV inh | HCV inh
Cc1c(C(=O)NCCCN2CCOCC2)sc2nc(-c3ccc(F)cc3)cn12 | 21% | 4% | -18% | -30% | 0% | 10µM*
CCn1cc(C2=NCCO2)c2ccccc21 | / | 2% | -2% | -6% | -12% | ?
CC(C)=C1C2C=CC1C1C(=O)N(c3ccc4c(c3)OCO4)C(=O)C21 (stereo unspecified) | 0% | 32µM* | 20µM* | 1% | -1% | 8%
CC(=O)Nc1cccc(C(=O)/C=C/c2ccco2)c1 | 3% | -10% | 28µM* | 24% | 29% | 7%
CCOC(=O)c1nc(Nc2cc(Cl)ccc2OC)c2ccccc2n1 | / | -8% | 1% | / | -13% | 13µM*
Cc1ccc2[nH]c3c(c2c1)CCC[C@H]3C(N)=O | / | / | / | 5% | / | /
CC(C)(C)c1ccc(N/N=C(\C#N)S(=O)(=O)C(C)(C)C)cc1 | ? | 5% | -17% | 10µM* | -23% | ?
O=C(CSc1ccc(Cl)cc1)Nc1ccc(N2CCN(C(=O)c3ccco3)CC2)cc1 | -22% | 4% | -4% | ? | 20µM* | 2%
Cc1nc2cnc(N3CCOCC3)nc2n(CCC#N)c1=O | / | / | / | / | -18% | /
Cc1nc(COc2ccc(C(=O)Nc3ccccc3N3CCOCC3)cc2)cs1 | 10%[46.1 µM] | -16% | -6% | -13%[46.1 µM] | 7% | 11µM*
CCOC(=O)N1CCN(CC(O)COc2ccccc2C(C)C)CC1 (stereo unspecified) | 8% | -5% | 1% | -11% | ? | -2%
Cc1cccc(NC(=O)CSc2nc3ccccc3c(=O)n2C)c1C | / | -1% | / | / | ? | /
COc1ccc(C2=CC(c3ccc(OC)c(OC)c3)NC(=S)N2)cc1 (stereo unspecified) | 0% | -16% | 3% | -13%[46.1 µM] | -17% | -7%
O=C(CSc1nc2nc(-c3cccs3)cc(C(F)(F)F)c2c(=O)[nH]1)C(F)(F)F | / | 10% | 3.5µM* | / | 0% | 3%
COC(=O)c1ccc(N2CCC(c3cc(-c4ccc(OC)cc4)n[nH]3)CC2)c([N+](=O)[O-])c1 | ? | 6% | 18% | ? | ? | 11µM*
COCC1=C(C(=O)OC)C(c2ccccc2)N(C(C)=O)C(=O)N1 (stereo unspecified) | / | / | / | 1%[14.2 µM] | / | /
CSc1ccccc1NC(=S)Nc1ccc(S(N)(=O)=O)cc1 | 7%[46.1 µM] | -8% | 22µM* | 6%[46.1 µM] | -6% | 5%
O=C(N/N=C/C=C\c1ccco1)c1ccccn1 | 0% | 2% | 10µM* | -22% | 67% | -5%
NC(=O)c1ccccc1N/C=C/C(=O)c1ccc(F)cc1 | / | / | -22% | 5% | 14% | -20%
CCOCCCNc1nc(C(F)(F)F)nc2c1nnn2Cc1ccccc1Cl | / | 0% | 0% | / | ? | 11µM*
Cn1c(SCC(=O)NCCN2C(=O)CSC2=O)nc2ccccc2c1=O | -5% | 6% | -6% | 11% | 2% | -1%
COc1ccccc1N1CCN(c2nc(CNC(=O)C3CCOC(C)(C)C3)nc3ccccc23)CC1 (stereo unspecified) | / | / | / | / | -24% | /
Cc1ccc2c(c1)C(c1ccccc1)N(C(=O)COc1ccc(Cl)cc1Cl)CC(=O)N2 (stereo unspecified) | ? | / | 1% | ? | ? | /
O=C(C1=NN[C@@H]2C(=O)N(c3ccccc3C(F)(F)F)C(=O)[C@H]12)c1cnccn1 | / | 17% | -23% | / | -17% | 10%
